Screening data deposited in PubChem BioAssay by National Center for Advancing Translational Sciences (NCATS).
VACV Venus inh – vaccinia inhibition (Venus reporter). Vaccinia virus Venus reporter expression, fluorescence. Potency, µM (titrated, usually from 36.5 µM), inactives show at the top dose activity change, negative = inhibition, actives largely listed as inhibitors. 0.46% of 330,000 active. AID 720580; calls by dose curve; tested in A549 cells; further: nearly all actives have a fitted effect of over 30% in size
VACV mCherry inh – vaccinia inhibition (mCherry reporter). Vaccinia virus mCherry reporter infection, fluorescence. Potency, µM (doses to about 36.5 µM), without a hit: at the top dose activity change, negative = inhibition, usual class: inhibitors. 0.63% of 310,000 active; calls by dose curve; tested in A549 cells; further: nearly all actives have a fitted effect of over 35% in size
HCV inh – HCV inhibition; Huh7.5.1 HCVcc-Cre infection, luciferase reporter, 44 h; Potency, µM (series often up to 41.8 µM), for the others: top-dose activity change, negative = inhibition, most hits filed as inhibitors; 3.4% of 340,000 active; AID 651820; active means well fitted inhibition curve with a large enough effect; inconclusive means small, poorly fitted or top-dose-only effect, or another doubt; inactive means no such curve, though single readings can be large or run the other way
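Reporter virus HCVcc-Cre (~0.5 moi) infects cells exposed to compound; seeding density 1,000 cells/well with 4 h settling beforehand. Luminescence, 15 sec read, taken 44 h post-infection following a 15 min RT substrate incubation.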
* = called active by the depositor; i = inactive; ? = inconclusive; / = no result given; [ ] = another dose, or the depositor's remark. In the library only some 3.3% were active in any assay of this set; here they are far more common. On the % scale 0 is the no-effect control and ±100 the full control effect; potency means the concentration at half of the fitted maximal effect.

SMILES	VACV Venus inh	VACV mCherry inh	HCV inh
COC(=O)CSc1ncnc2c1sc1nc(-c3ccco3)c3c(c12)CC(C)(C)OC3	/	/	7%
CCCCN(CCCC)c1ccc(C=Nc2ccc(/C=C/c3ccnc4ccccc34)cc2)cc1C	-14%	-17%	/
Cc1ccc(CN2CCOc3ccc(CN4CCC(O)(c5cccnc5)CC4)cc3C2)cc1	-21%	-28%	/
Cc1c(C(=O)NCc2ccc(Cl)cc2)sc2nc3n(c(=O)c12)CCCCC3	-10%	-11%	/
Cc1nnc(SCC(=O)Nc2sc3c(c2C(N)=O)CCC(C)C3)[nH]c1=O (stereo not given)	/	/	-3%
OC(CNCc1ccccc1)Cn1ccc2ccccc21 (stereo not given)	/	/	11µM*
CCN(CC)S(=O)(=O)c1ccc(NC(=O)c2ccc(N(C)S(C)(=O)=O)cc2)cc1	?	/	4.5µM*
O=C(C[n+]1ccccc1Cl)c1ccc(Br)cc1	-14%	-13%	/
CN(C)CC(C)(C)CNC(=O)c1cnn(-c2ncc3c(n2)-c2ccccc2CC3)c1-c1ccco1	-7%	-3%	/
COc1cc2c(cc1OC)C(COc1ccc([N+](=O)[O-])cc1)N(C(C)=O)CC2 (stereo not given)	/	/	10µM*
CCOc1cccc(CN(C)CC2CCCN(CCc3ccc(Cl)cc3)C2)c1O (stereo not given)	/	/	5µM*
CCOC(=O)Cc1nn(Cc2nc(-c3ccc(C#N)cc3)cs2)c(=O)c2ccccc12	-4%	-2%	10µM*
Cc1cccc(/C=C/C(=O)c2ccc([N+](=O)[O-])o2)c1	11µM*	?	0.63µM*
Cc1ccccc1CNc1ncnc2cc(Cl)ccc12	-10%	-10%	-60%
COc1cc(OC)c(C(=O)O/N=C(\N)c2cccc(C)c2)cc1OC	-23%	-11%	?
Cn1c(NCCO)nc2c1c(=O)n(Cc1ccccc1Cl)c(=O)n2C	-3%	-6%	/
CCCCn1nnnc1C(c1cc2ccccc2o1)N(C)Cc1ccc(Cl)cc1 (stereo not given)	5%	i	/
Cn1c(SCC(=O)N2CCCc3ccccc32)ncc(C(=O)Nc2ccc(Cl)cc2)c1=O	-15%	i	/
CC12CCC(=O)N1C(C(=O)Nc1ccccc1N1CCCC1)CS2 (stereo not given)	-11%	?	?
N#CC(C#N)=Cc1ccc(O)c(O)c1	-15%	-7%	-3%
COc1ccc(Br)cc1CN(C)CC(=O)Nc1cccc(S(=O)(=O)N2CCCC2)c1	-20%	?	8.9µM*
Cc1ccc(NC(=O)c2nc[nH]c2C(=O)NC2CCN(C(=O)OC(C)(C)C)CC2)cc1	?	-11%	3%
CCc1ccc(OCC(=O)N(Cc2ccc(C)o2)C2CCS(=O)(=O)C2)cc1 (stereo not given)	1%	-13%	/
CC1CCc2nc(NC(=O)CSc3nc4ccccc4o3)sc2C1 (stereo not given)	?	-7%	11µM*
O=C(NC1=C(Nc2ccc(Cl)cc2)C(=O)c2ccccc2C1=O)c1ccccc1	?	28µM*	?
SMILES	VACV Venus inh	VACV mCherry inh	HCV inh
CC(C)Oc1ccc(Br)cc1/C=N\NC(N)=S	7.9µM*	5.6µM*	?
Oc1ccc(Br)cc1C1C=C(c2ccc3c(c2)OCO3)NC(c2ccc(Br)cc2)N1 (stereo not given)	-12%	30%	/
O=C(CCl)N(c1ccccc1)C1CCS(=O)(=O)C1 (stereo not given)	11µM*	10µM*	22µM*
Cc1ccc2cc(C3C(C#N)=C(N)Oc4c3ccc3cccnc43)c(=O)[nH]c2c1 (stereo not given)	-30%	-28%	11µM*
O=C(N/N=C/c1sc(N2CCOCC2)nc1-c1ccccc1)c1cccc(S(=O)(=O)N2CCCC2)c1	?	?	3.5µM*
Cc1ccccc1-c1nc2c(=O)n(C)c(=O)nc-2n(C)n1	0.89µM*	2.8µM*	/
CC(C)c1ccc(NC(=O)C2CCCN(S(=O)(=O)c3ccc4c(c3)C(C)(C)C(=O)N4C)C2)cc1 (stereo not given)	-20%	3%	13µM*
Cc1ccc(NC(=S)N(CCCN2CCCC2)Cc2cccn2Cc2ccc(Cl)cc2)cc1C	-13%	?	?
CCOc1ccc(NC(=O)c2sc(-n3nc(C)c(Cc4ccc(Cl)cc4)c3C)nc2C)cc1	-21%	-3%	/
Cc1sc2ccccc2[n+]1CCCCBr	?	7.1µM*	/
C=C1C(=O)O[C@H]2C[C@H]1[C@@H](OC(C)=O)C/C(C)=C/CC/C(C)=C\CC[C@]2(C)O	10µM*	10µM*	10µM*
CC1CCc2c(sc(NC(=O)Cn3nc(C(=O)O)c4ccccc4c3=O)c2C#N)C1 (stereo not given)	/	/	-6%
Cc1ccc(CN(C(=O)Nc2cccc(Cl)c2)c2ccccn2)cc1	-5%	-15%	/
CC(C)c1c(C(=O)NCCN2CCOCC2)cnn1-c1nccc(-c2cccs2)n1	-13%	-23%	/
Cc1cccc(C)c1NC(=O)C(C)Sc1nnc(C)n1CC1CCCO1 (stereo not given)	4%	i	15%
O=C(C[C@@H]1CC[C@@H]2[C@H](COC[C@H](O)CN2CCC(F)(F)F)O1)NCc1ccc2c(c1)OCO2	-14%	-17%	/
O=C1CCC2S/C(=C/Nc3ccc(C(F)(F)F)cc3)C(=O)N12 (stereo not given)	-16%	-4%	18%
COc1cccc(NC(=O)C2CCN(Cc3cnn(-c4ccccc4)c3-n3cccc3)CC2)c1	/	/	11µM*
Cc1ccc(CS(=O)(=O)c2ncc(Cl)c(C(=O)Nc3nnc(C(C)C)s3)n2)cc1	-9%	10%[7.34 µM]	?
O=C(O)c1ccc(N=NNc2cccc([N+](=O)[O-])c2)cc1	2%	?	32%
COc1cccc(NC(=O)C2=C(C)C(=O)OC23CCN(C(C)=O)CC3)c1	0%	-4%	/
